Bioassay records as filed in PubChem BioAssay.
FEN1 inh-1: qHTS Assay for the Inhibitors of Human Flap endonuclease 1 (FEN1) | Recombinant FEN1 flap cleavage, fluorescence, 15 min | P39748 | 390,000 compounds, 0.35% hits | Potency, µM (highest dose often 114 µM), inactives show at the top dose activity change, negative = inhibition, most hits filed as inhibitors; note: potency is the fitted concentration of half-maximal effect; % is set by controls: 0 for no effect and ±100 for the full control effect; nearly all actives have a fitted effect of over 65% in size
Target sequence (P39748 whole entry, looked up): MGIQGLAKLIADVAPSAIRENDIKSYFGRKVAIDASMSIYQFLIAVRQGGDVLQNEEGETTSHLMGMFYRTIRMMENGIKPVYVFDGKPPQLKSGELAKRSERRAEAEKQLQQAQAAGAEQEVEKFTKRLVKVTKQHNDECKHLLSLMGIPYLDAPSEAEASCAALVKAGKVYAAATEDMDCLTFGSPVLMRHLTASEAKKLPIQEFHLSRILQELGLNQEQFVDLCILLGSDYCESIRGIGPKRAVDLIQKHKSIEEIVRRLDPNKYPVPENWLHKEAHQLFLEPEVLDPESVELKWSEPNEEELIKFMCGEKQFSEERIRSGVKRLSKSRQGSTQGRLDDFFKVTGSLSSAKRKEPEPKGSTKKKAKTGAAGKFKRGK
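With each library titrated from low to high concentration, compounds met 10 nM FEN1 for 15 min at room temperature before 50 nM substrate was added; readings at 0 and 15 min fed four-parameter Hill curve fits.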
Pol iota inh: qHTS for Inhibitors of Polymerase Iota; DNA polymerase iota (Homo sapiens), Q9UNA4; Pol iota fluorescent replication assay, 10 min; 390,000 compounds, 1% hits; Potency, µM (doses to about 115 µM), for the others: top-dose activity, negative = inhibition, most hits filed as inhibitors; note: potency is the fitted concentration of half-maximal effect
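Pol iota at 10 nM preincubated 15 min with compounds at room temperature; reaction started with fluorescent substrate, 50 nM final. Fluorescence read kinetically at 0 and 10 min; buffer-only wells as negative control.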
WRN helicase inh-1: qHTS for Inhibitors of WRN Helicase. Bifunctional 3'-5' exonuclease/ATP-dependent helicase WRN (Homo sapiens), Q14191. WRN helicase unwinding, fluorescent forked duplex, kinetic. Potency, µM (highest dose often 114 µM), for the others: at the top dose activity change, negative = inhibition, hits mostly inhibitors. 360,000 compounds, 0.46% hits; note: potency is the fitted concentration of half-maximal effect; % is set by controls: 0 for no effect and ±100 for the full control effect; nearly all actives have a fitted effect of over 55% in size
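Kinetic red-fluorescence monitoring (525/598 nm) tracks WRN helicase activity after 100 nM fluorophore-quencher forked duplex and 2 mM ATP are added to 20 nM enzyme pretreated 15 min at room temperature with compound.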
Pol eta inh-1: qHTS for Inhibitors of Polymerase Eta; recombinant Pol eta, fluorescent DNA replication assay; Potency, µM (titrated, usually from 114 µM), for inactives: at the top dose activity change, negative = inhibition, most hits filed as inhibitors; 390,000 compounds, 1.2% hits; note: potency is the fitted concentration of half-maximal effect; % is set by controls: 0 for no effect and ±100 for the full control effect
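Fluorescent replication assay: 50 nM final substrate added after a 15 min room-temperature compound preincubation with 10 nM enzyme. Signal taken at 0 min and again at 10 min.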
Pol beta inh-1: qHTS Assay for Inhibitors of DNA Polymerase Beta; AID 485314, 2010; Pol beta primer extension/strand displacement, fluorescence kinetic; Potency, µM (series often up to 114 µM), for the others: at the top dose activity change, negative = inhibition, hits mostly inhibitors; 340,000 compounds, 1.3% hits; P06746; note: potency is the fitted concentration of half-maximal effect; % is set by controls: 0 for no effect and ±100 for the full control effect
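Homogeneous kinetic assay of primer extension and strand displacement by 10 nM Pol beta, preincubated 15 min at room temperature with compound before 50 nM substrate (final) was added. Read at 0 and 10 min; four-parameter Hill fit.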
Pol kappa inh: qHTS for Inhibitors of Polymerase Kappa | DNA polymerase kappa (Homo sapiens), Q9UBT6 | purified Pol kappa, fluorescent DNA synthesis assay, 10 min | Potency, µM (series often up to 107 µM), inactives show at the highest dose activity, negative = inhibition, hits mostly inhibitors | 400,000 compounds, 0.53% hits | AID 588579, 2011; note: potency is the fitted concentration of half-maximal effect; % is set by controls: 0 for no effect and ±100 for the full control effect
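Readout: fluorescence, taken kinetically at 0 and 10 min. Conditions: 10 nM Pol kappa, 15 min RT compound preincubation, 50 nM substrate final. Controls: enzyme-free buffer wells.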
Pol beta inh-2: Inhibitors of DNA Polymerase Beta: Hit validation. shares compounds with Pol beta inh-1. 250 compounds, 87% hits. AID 540280, 2011. Pol beta primer extension/strand displacement, fluorescence kinetic. Potency, µM, usual class: inhibitors; calls by dose curve; note: potency is the fitted concentration of half-maximal effect
Klenow counter: Inhibitors of DNA Polymerase Beta: Hit Validation in Klenow Fragment Assay; 250 tested, under 10 active; Klenow exo- polymerase counter-screen, fluorescent DNA substrate; AID 540300, 2011; activity change, negative = inhibition, % at 57.1 µM; shares compounds with Pol beta inh-1
HIV RT counter: Inhibitors of DNA Polymerase Beta: Hit Validation in HIV-RT Assay. HIV-1 RT polymerase activity, counter-screen. shares compounds with Pol beta inh-1. 250 tested, under 10 active. activity % (negative = inhibition, positive = activation), % at 57.1 µM. AID 540301, 2011
TbPGK inh: qHTS for inhibitors of Phosphogylcerate Kinase: Hit Validation Screen. shares compounds with Pol kappa inh. TbPGK coupled GAPDH assay, Kinase-Glo luminescence. Potency, µM (doses to about 57.5 µM), for the others: at the top dose activity change, negative = inhibition, usual class: inhibitors. 500 compounds, 79% hits. AID 686980, 2013; note: potency is the fitted concentration of half-maximal effect; % is set by controls: 0 for no effect and ±100 for the full control effect; nearly all actives have a fitted effect of over 65% in size
Target sequence (P07378 whole entry, looked up): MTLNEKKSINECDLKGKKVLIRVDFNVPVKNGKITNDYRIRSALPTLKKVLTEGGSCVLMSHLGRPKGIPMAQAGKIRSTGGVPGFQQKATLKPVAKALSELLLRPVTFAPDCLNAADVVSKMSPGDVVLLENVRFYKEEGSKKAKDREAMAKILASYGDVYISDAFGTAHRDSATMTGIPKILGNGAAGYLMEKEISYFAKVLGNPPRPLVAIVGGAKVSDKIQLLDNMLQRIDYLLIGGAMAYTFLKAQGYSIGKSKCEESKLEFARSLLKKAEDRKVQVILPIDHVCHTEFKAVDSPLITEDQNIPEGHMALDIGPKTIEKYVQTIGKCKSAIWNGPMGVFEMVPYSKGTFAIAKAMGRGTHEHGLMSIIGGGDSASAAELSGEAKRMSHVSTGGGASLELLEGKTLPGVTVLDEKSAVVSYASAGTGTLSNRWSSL
Pol iota confirm: qHTS for Inhibitors of Polymerase Iota: Confirmatory Assay for Cherry-picked Compounds | 1,500 compounds, 77% hits | Pol iota primer extension, TAMRA/BHQ fluorescence | Potency, µM, actives largely listed as inhibitors | shares compounds with Pol kappa inh; note: potency is the fitted concentration of half-maximal effect
Pol eta inh-2: qHTS for Inhibitors of Polymerase Eta: Confirmatory Assay for Cherry-picked Compounds. shares compounds with Pol eta inh-1. Pol eta primer extension, TAMRA/BHQ fluorescence, 10 min. Potency, µM, actives largely listed as inhibitors. 2,600 compounds, 64% hits; note: potency is the fitted concentration of half-maximal effect
FEN1 inh-2: qHTS Assay for the Inhibitors of FEN1: Confirmatory Assay for Cherry-picked Compounds; AID 720498, 2013; FEN1 flap cleavage, TAMRA/BHQ2 fluorogenic DNA substrate; Potency, µM, usual class: inhibitors; shares compounds with FEN1 inh-1; 880 compounds, 79% hits; note: potency is the fitted concentration of half-maximal effect; nearly all actives have a fitted effect of over 60% in size
WRN helicase inh-2: qHTS for Inhibitors of WRN Helicase: Confirmatory Assay for Cherry-picked Compounds | shares compounds with WRN helicase inh-1 | WRN helicase DNA unwinding, fluorescence kinetic | Potency, µM (series often up to 57.1 µM), inactives show at the highest dose activity, negative = inhibition, usual class: inhibitors | 610 compounds, 63% hits; note: potency is the fitted concentration of half-maximal effect; nearly all actives have a fitted effect of over 65% in size
TO displacement: qHTS for Inhibitors of WRN Helicase: Thiazole Orange DNA Binding Counterscreen; shares compounds with WRN helicase inh-1; thiazole orange DNA binding displacement, fluorescence; Potency, µM (titrated, usually from 57.1 µM), for the others: at the highest dose activity change, negative = inhibition, hits mostly inhibitors; 610 compounds, 10% hits; AID 720499, 2013;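 note: drop in dye fluorescence marks compound binding to DNA; potency is the fitted concentration of half-maximal effect; % is set by controls: 0 for no effect and ±100 for the full control effect; nearly all actives have a fitted effect of over 60% in size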
BLM counter: qHTS for Inhibitors of WRN Helicase: BLM Helicase Counterscreen for WRN Inhibitors; shares compounds with WRN helicase inh-1; Recombinant BLM helicase DNA unwinding, red fluorescence; Potency, µM (doses to about 57.1 µM), without a hit: top-dose activity change, negative = inhibition, usual class: inhibitors; 610 compounds, 60% hits; note: potency is the fitted concentration of half-maximal effect; nearly all actives have a fitted effect of over 60% in size
Numbers without * were called inactive; ? = inconclusive; · = no result shown; [ ] = remark or other dose. A selection: hits, their analogues and other compounds. The true share with any hit is near 2.4%. Unless noted, calls come from the whole dose curve; as a rule, active = well fitted curve in the direction sought with a large enough effect; inconclusive = small, poorly fitted or top-dose-only effect, or another doubt; inactive = no such curve, though single readings can be large; an effect the other way counts as inactive or inconclusive.

SMILES | FEN1 inh-1 | Pol iota inh | WRN helicase inh-1 | Pol eta inh-1 | Pol beta inh-1 | Pol kappa inh | others
CCc1nnc(NC(=O)c2cc(-c3ccco3)nc3ccccc23)s1 | ? | 1.3µM* | 35µM* | 16µM* | 8.9µM* | 25µM* | Pol beta inh-2=20*;Klenow counter=-11;HIV RT counter=33;Pol iota confirm=?;Pol eta inh-2=76*;WRN helicase inh-2=?;TO displacement=24µM*;BLM counter=1.9µM*
CS(=O)(=O)c1nc(-c2ccc(F)cc2)cc(C(F)(F)F)n1 | -19% | ? | -8% | -5% | 23% | -11%
CCn1c(CSc2nc3ccccc3s2)nnc1SCC(=O)c1ccc(O)c(O)c1 | -10% | 35µM* | ? | ? | 4.5µM* | ? | Pol beta inh-2=2*;Klenow counter=-33;HIV RT counter=?;Pol iota confirm=38*;Pol eta inh-2=?;WRN helicase inh-2=1.4µM*;TO displacement=27µM*;BLM counter=?
O=C(COc1ccc(/C=N/NC(=O)c2ccccc2O)cc1)Nc1ccc([N+](=O)[O-])cc1 | 3% | ? | 17µM* | ? | -11% | 9% | Pol iota confirm=34*;Pol eta inh-2=60*;WRN helicase inh-2=11µM*;TO displacement=?;BLM counter=4.8µM*
CC(OC(=O)/C(C#N)=C/c1ccc(N(C)C)cc1)C(=O)N(C)Cc1ccccc1 (centres undefined) | ? | 89µM* | 45µM* | 50µM* | 1% | ? | Pol iota confirm=27*;Pol eta inh-2=24*;FEN1 inh-2=76*;WRN helicase inh-2=24µM*;TO displacement=74%;BLM counter=22µM*
COc1cccc(N/N=C/c2cccc(Br)c2O)c1 | -2% | 45% | -20% | -10% | -23% | -2%
O=C(Cc1ccc(NS(=O)(=O)c2ccc(F)cc2)cc1)NCc1ccccc1 | -1% | -2% | 0% | -10% | -18% | -2%
COc1cccc(C(=O)Nc2cccc(OCc3cc(=O)n4cc(C)ccc4n3)c2)c1 | -9% | ? | · | -18% | 22% | -1%[60.1 µM]
Cc1c2cnn(CC(=O)Nc3c(F)c(F)cc(F)c3F)c(=O)c2c(C)n1Cc1ccccc1F | 79µM* | 18µM* | ? | 40µM* | 6.3µM* | 45µM* | Pol beta inh-2=6.3*;Klenow counter=-33;HIV RT counter=-6;Pol iota confirm=30*;Pol eta inh-2=60*;WRN helicase inh-2=19µM*;TO displacement=27%;BLM counter=3.8µM*
CC(=O)NC(C1C(=O)CC(C)(C)CC1=O)(C(F)(F)F)C(F)(F)F | 14% | 0% | 7% | -1% | -1% | -4%
O=C(N/N=C/c1ccncc1)c1cccc(S(=O)(=O)Nc2ccc(Cl)cc2)c1 | ? | 28µM* | 22µM* | 50µM* | ? | 28µM* | Pol iota confirm=47*;Pol eta inh-2=67*;FEN1 inh-2=67*;WRN helicase inh-2=14µM*;TO displacement=31%;BLM counter=12µM*
O=C(O)c1ccc(CN2C[C@@H](CO)O[C@@H](n3cnc4c(N5CCOCC5)ncnc43)C2)cc1 | · | · | -8% | · | · | ·
COc1cc(C(=S)N2CCN(c3ccccc3Cl)CC2)cc(O)c1O | ? | ? | ? | 20µM* | 10µM* | 71µM* | Pol beta inh-2=2.5*;Klenow counter=-16;HIV RT counter=-9;Pol eta inh-2=76*;FEN1 inh-2=15*
c1cncc(-c2cnc3ccccc3c2)c1 | -10% | 5% | 6% | -4% | · | -19%
COc1ccc(C(=O)CN(CCC(=O)O)S(=O)(=O)c2ccc([N+](=O)[O-])cc2)cc1 | 5% | -15% | -1% | -5% | · | 12%
Cc1cccc(NC(=O)CN2CCN(C(=O)C3CCC3)CC2)c1C | -2% | 14% | ? | -3% | · | -10%
O=C1NN(c2ccccc2)C(=O)/C1=C\c1coc2ccc(O)cc2c1=O | -8% | ? | ? | ? | ? | ? | Pol eta inh-2=?;WRN helicase inh-2=-22%;TO displacement=-11%;BLM counter=?
CN(c1ccccc1)c1ccc(/C=C(/CCC(=O)O)c2nc3ccccc3s2)cc1[N+](=O)[O-] | 50µM* | 18µM* | ? | 20µM* | · | 32µM* | Pol iota confirm=47*;Pol eta inh-2=67*;FEN1 inh-2=67*
COc1ccc(C(CNC(=O)c2ccc(S(=O)(=O)Nc3cccc(C)c3C)cc2)N2CCOCC2)cc1 (centres undefined) | -2% | -7% | 0% | -5% | · | -3%
Cc1cc(C)cc(NS(=O)(=O)c2ccc3[nH]cc(C(=O)N4CCCCCC4)c(=O)c3c2)c1 | -13% | -13% | · | -5% | 19% | -14%
Cc1cccc2sc(NC(=O)C3CCN(S(=O)(=O)c4cc([N+](=O)[O-])ccc4Cl)CC3)nc12 | -16% | 25µM* | ? | 11µM* | ? | 79µM* | Pol iota confirm=?;Pol eta inh-2=76*;WRN helicase inh-2=?;TO displacement=?;BLM counter=7.6µM*
